Screens (PubChem BioAssay)
DT40 TDP1 CPT = growth inhibition of DT40 Tdp1-/-;hTDP1 cells with camptothecin (screen for TDP1 inhibitors); chicken DT40 Tdp1-/-;hTDP1 cells + 20 nM CPT, ATP luminescence, 48 h; Potency, µM (top dose mostly 46.2 µM), for the others: at the highest dose activity change, negative = growth inhibition, actives largely listed as inhibitors; actives 12% (n = 420,000); also: potency is read from the fitted curve at half-maximal effect; % is scaled to controls: 0 for no effect and ±100 for the full control effect; nearly all actives have a fitted effect of over 55% in size
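Chicken DT40 Tdp1-/- cells complemented with human TDP1, 400 cells/well, exposed to compounds plus 20 nM camptothecin for at least 48 h at 37 C; viability read as ATP content by CellTiter-Glo luminescence.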
D3 antag = D3 dopamine receptor (human) antagonism. P35462. max response, negative = inhibition, %. D3R cells, DiscoveRx beta-arrestin luminescence, antagonist mode; active compounds read low. actives 2.5% (n = 360,000); in the data active = max response below about -50%; inconclusive = no clear call, values can overlap the other calls; also: % is scaled to controls: 0 for no effect and ±100 for the full control effect
Target sequence (P35462 whole entry, looked up): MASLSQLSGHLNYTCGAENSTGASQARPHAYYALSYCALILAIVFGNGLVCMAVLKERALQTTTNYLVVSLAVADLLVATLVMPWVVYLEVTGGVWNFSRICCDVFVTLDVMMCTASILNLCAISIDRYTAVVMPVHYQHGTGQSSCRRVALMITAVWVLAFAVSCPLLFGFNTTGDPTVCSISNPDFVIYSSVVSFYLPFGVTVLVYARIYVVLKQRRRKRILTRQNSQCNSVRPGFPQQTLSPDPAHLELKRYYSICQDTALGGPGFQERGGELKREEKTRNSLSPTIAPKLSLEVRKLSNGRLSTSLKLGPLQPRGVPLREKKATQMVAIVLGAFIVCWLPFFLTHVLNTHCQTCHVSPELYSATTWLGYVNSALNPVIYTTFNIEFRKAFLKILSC
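Cells plated overnight at 1500 cells/well, then exposed to library compounds with dopamine controls for 90 minutes at 37 degrees C. DiscoveRx reagent added for 30–60 minutes at room temperature; luminescence read, quantitative HTS format.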
DT40 TDP1 no CPT = qHTS for Inhibitors of human tyrosyl-DNA phosphodiesterase 1 (TDP1): qHTS in cells in absence of CPT. DT40 Tdp1-/- hTDP1 cells, no CPT, ATP luminescence, 48 h. Potency, µM (top dose mostly 46.2 µM), for the others: top-dose activity change, negative = growth inhibition, actives largely listed as inhibitors. actives 15% (n = 420,000); also: potency is read from the fitted curve at half-maximal effect; % is scaled to controls: 0 for no effect and ±100 for the full control effect; nearly all actives have a fitted effect of over 55% in size
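A cellular qHTS used chicken DT40 cells lacking endogenous Tdp1 but carrying stably transfected human TDP1. Compounds were applied without camptothecin, and cell growth kinetics were judged by ATP-dependent luminescence after ≥48 hr.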
ClpP mod = qHTS Assay for Activators of ClpP; Potency, µM (titrated, usually from 57.5 µM), inactives show at the highest dose activity change, negative = active; ATP-dependent Clp protease proteolytic subunit (Bacillus subtilis (strain 168)), P80244; purified B. subtilis ClpP, FRET peptide cleavage, 20 min; actives 1.9% (n = 340,000); active = well fitted falling curve with a large enough effect; inconclusive = small, poorly fitted or top-dose-only effect; inactive = no such curve, though single readings can be large or run the other way; also: potency is read from the fitted curve at half-maximal effect; the source files actives as falling curves though it sought activators and does not explain the sign; nearly all actives have a fitted effect of over 65% in size
Target sequence (P80244 whole entry, looked up): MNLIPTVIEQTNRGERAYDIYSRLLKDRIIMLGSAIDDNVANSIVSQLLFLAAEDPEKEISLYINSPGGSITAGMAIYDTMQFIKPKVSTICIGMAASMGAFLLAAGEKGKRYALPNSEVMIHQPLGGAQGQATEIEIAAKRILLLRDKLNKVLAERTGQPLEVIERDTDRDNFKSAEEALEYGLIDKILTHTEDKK
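Buffer: 100 mM Tris/HCl pH8, 100 mM KCl, 0.05% low protease BSA, 2.5% glycerol, 0.01% Tween-20. ClpP 10 microg/mL final; 20 min RT; delta FRET normalized to ADEP and DMSO controls.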
IL1B secr inh = inhibitors of inflammasome signaling (IL-1 beta secretion). THP-1 LPS/ATP IL-1B secretion, AlphaLISA, 16 h; active compounds read low. activity change, % at 57.5 µM. actives 4.7% (n = 360,000); in the data active = activity change below about -50%; inconclusive = mostly about -30% to -49%; also: % is scaled to controls: 0 for no effect and ±100 for the full control effect
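THP-1 cells pretreated 1 hr with compounds (up to 57.5 uM final), then stimulated with LPS (250 ng/mL final) plus ATP (1.25 mM final); secreted IL-1B measured by AlphaLISA after 16 hr, decreased signal indicating inhibition.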
DRD3 agonist = agonists of human D3 dopamine receptor. P35462. D3R DiscoveRx beta-arrestin cells, luminescence, 90 min. max activation, %. actives 0.58% (n = 410,000). AID 652048; in the data active = max activation above about 30%; also: 0% is about no effect
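Agonist mode: compounds and dopamine controls were applied to plated cells for 90 min at 37 degrees C after an overnight attachment at 1500 cells/well. Luminescent read-out followed 30 - 60 minutes at room temperature with DiscoveRx detection reagent.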
Active calls of the source: *; ? = inconclusive; · = no result shown; [ ] = remark or other dose. Only some compounds are listed: those with a hit (about 21% of all), similar ones and a draw of the others. Unless noted, calls follow the shape of the dose curve; as a rule, active = well fitted inhibition curve with a large enough effect; inconclusive = small, poorly fitted or top-dose-only effect; inactive = flat fitted curve, though single readings scatter.

SMILES	DT40 TDP1 CPT	D3 antag	DT40 TDP1 no CPT	ClpP mod	IL1B secr inh	DRD3 agonist
COC(=O)c1ccc(C(=O)N(Cc2ccccc2)c2ccccc2)cc1	?	0.4	?	-1.9%	11.3	0.1
CCN(CC)c1nc(N)c2c(N)n(-c3ccccc3C)c(=S)c(C#N)c2c1C#N	-4.2%	-82.3*	-17.3%	2.7%	3.9	1.5
CCOC(=O)c1ccc(NC(=O)c2ccc3c(c2)CCN3S(=O)(=O)c2ccc(Cl)cc2)cc1	7.31µM*	·	?	-6.6%	·	-5.8
CCOC(=O)Cn1c(=NC(=O)c2nc3ccccc3s2)sc2cc(S(N)(=O)=O)ccc21	?	-1.0	?	31.6µM*	12.4	3.6
O=S1(=O)CCO[C@H]2CCCC[C@@H]2N1Cc1ccccc1F	?	·	?	-1.0%	·	·
CN(Cc1cc(Cl)cc(Cl)c1O)Cc1c(O)ccc2ccccc12	?	1.7	?	·	-96.1*	19.9
Cc1cc(C)n(-c2cccc(CN3CCC(CO)(Cc4ccccc4)CC3)c2)n1	?	?	23.1µM*	·	-70.7*	-26.6
O=C(C1CCN(S(=O)(=O)Cc2ccccc2)CC1)N1CCN(c2ccc(F)cc2)CC1	23.1µM*	·	?	-6.1%	·	-8.3
O=[N+]([O-])c1ccc(SCCO)nc1SCCO	14.6%	-9.0	?	·	7.2	-13.5
COc1cc(CCC(=O)OCC(=O)Nc2sccc2C(N)=O)cc(OC)c1OC	-28.3%	21.7	?	·	4.5	4.6
O=C(O)c1ccccc1C(=O)NCCCn1ccnc1	3.1%	-2.7	7.4%	-0.8%	-3.2	1.8
Cc1ccc(-c2cc(C(=O)NCc3ccccn3)c3ccccc3n2)cc1	?	-13.2	16.4µM*	14.1µM*	-19.2	2.6
O=C(Nc1cc(Cl)cc(Cl)c1)c1cc(S(=O)(=O)N2CCc3ccccc3C2)ccc1F	?	·	?	-5.6%	·	-2.4
O=C1/C(=C\c2cccc([N+](=O)[O-])c2O)SC(=S)N1Cc1ccccc1	18.4µM*	?	9.2µM*	-0.7%	36.2	-13.5
CCN(CC)CCNC(=O)c1cnn(-c2ncc3c(n2)-c2ccc(OC)cc2CC3)c1C	17.8%[9.04 µM]	·	-17.3%	·	·	·
N#Cc1c(N2CCCCC2)nc(N)c2c(N)nc3c(c12)CC(c1ccccc1)O3 (configuration not stated)	?	0.0	11.2µM*	28.2µM*	-8.7	1.1
O=C(Nc1nccs1)c1cc(-c2ccncc2)nc2ccccc12	-25.0%	14.1	?	·	18.4	4.8
NC(=O)c1ccsc1NC(=O)COC(=O)Cc1ccccc1[N+](=O)[O-]	23.1µM*	-17.7	20.6µM*	-2.0%	39.0	-1.6
CCOC(=O)c1c(C)[nH]c(C)c1S(=O)(=O)NCC(=O)Nc1cc(Cl)ccc1OC	?	·	-0.4%	0.1%	·	-12.4
COc1ccc(C(=O)Nc2ccccc2C(=O)Nc2ccc(C(=O)O)cc2)cc1	1.6%	-0.8	-11.2%	-2.5%	2.2	-6.6
O=C(Cc1coc2ccc3ccccc3c12)NCc1ccccc1	?	8.6	?	-9.1%	13.3	6.0
COc1ccccc1-c1nnc(SCC(=O)Nc2ccccc2F)o1	20.6µM*	·	20.6µM*	-5.9%	·	-8.9
CCCc1nn2c(=O)cc(COC(=O)c3cccc(NC(=O)CCc4ccccc4)c3)nc2s1	-20.2%	·	-26.6%	4.5%	·	-12.7
C(=C\c1ccnc2ccccc12)/c1ccc(N2CCN(c3ccc(/C=C/c4ccnc5ccccc45)cc3)CC2)cc1	5.01µM*	·	6.31µM*	-2.3%	·	·
COc1ccc(-c2cc3nc4c(c(=O)n3[nH]2)CCC4)cc1	-26.9%	9.6	?	22.4µM*	-1.9	-5.5
SMILES	DT40 TDP1 CPT	D3 antag	DT40 TDP1 no CPT	ClpP mod	IL1B secr inh	DRD3 agonist
COc1ccc(-c2csc(NC(=O)COc3ccc(N(C)S(=O)(=O)c4ccc(C)cc4)cc3)n2)cc1	5.17µM*	1.0	6.51µM*	-2.3%	6.3	1.6
Cn1c(NCc2ccccc2F)nc2ccccc21	-25.3%	·	?	-1.2%	·	-11.9
Cc1ccc(S(=O)(=O)N2[C@H](CC(=O)c3cccs3)OC[C@@H]2C(C)C)cc1	?	1.4	18.4µM*	-2.2%	29.9	-5.5
CCn1c(SCC(=O)N2CCc3ccccc3C2)nc2sc(C)c(C)c2c1=O	?	31.4	20.6µM*	1.5%	15.4	1.3
O=C(c1cccc(C(=O)N2CCN(Cc3ccccc3)CC2)c1)N1CCN(Cc2ccccc2)CC1	-21.7%	-14.9	?	-2.5%	-21.6	1.9
CC(C)(C)c1ccc(C(O)CCCN2CCC(C(O)(c3ccccc3)c3ccccc3)CC2)cc1 (configuration not stated)	5.8µM*	-60.4*	4.61µM*	-0.8%	3.4	-63.3
CCc1ccccc1Nc1cc(C(=O)NCc2ccccn2)c2ccccc2n1	?	12.5	?	·	-28.5	4.5
O=C(Nc1cnn(Cc2c(Cl)cccc2Cl)c1)C(c1ccccc1)c1ccccc1	23.1µM*	-14.6	16.4µM*	1.3%	-20.2	4.1
CCc1nn2c(=O)cc(COC(=O)c3ccc(NC(=O)COc4ccc(C)cc4)cc3)nc2s1	?	·	16.4µM*	?	·	-5.8
Cc1ccc(C)c(CN2C(=O)CSc3ccc(C(=O)NCC(C)CN4CCC(C)CC4)cc32)c1 (configuration not stated)	14.6µM*	10.3	?	·	0.8	-1.1
CCOC(=O)c1ccc(NS(=O)(=O)c2cc3c(cc2C)n(C)c(=O)c(=O)n3C)cc1	?	·	?	-4.1%	·	2.9
CCC1CN(C(=O)N2CCC(C(=O)NCc3ccccc3OC)CC2)c2ccccc2O1 (configuration not stated)	?	-12.8	?	0.7%	-1.1	0.9
OCCN1CCN(C(c2ccc(Cl)cc2Cl)c2sc3nc(-c4ccco4)nn3c2O)CC1 (configuration not stated)	-0.2%	·	-5.8%	2.7%	·	7.0
CCCCCOC(=O)c1[nH]c2c(c1C)C(=O)C(C(=O)OC)C(C)C2 (configuration not stated)	9.2µM*	-4.0	18.4µM*	0.6%	?	1.4
O=C(Nc1ccc(Br)cc1)C1CCN(C(=O)c2ccc(F)cc2)CC1	?	0.0	?	1.0%	-73.2*	4.8
CCOC(=O)C1=C(C)Nc2ncnn2C1c1cc(Br)ccc1F (configuration not stated)	?	-9.0	25.9µM*	-0.3%	12.8	1.9
